Test results taken from PubChem BioAssay AID1159580 (chemical genetic matrix, 2015).
Among all 5,500 compounds or so, about 2,000 (36%) were called active. Roughly 18% stayed inconclusive and do not appear here. Rule as the data show it: active = normalized growth mostly below about 0.91 (no sharp cut-off); inconclusive = no clear call, values can overlap the other calls; inactive = mostly above about 0.92. The list shows a part of the results.

Test: chemical genetic growth profiling, strain panel (AID 1159580);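 also: tested at 20 µM; growth read once vehicle control cultures reached saturation at 30 °C; 1 = growth at the plate median or of vehicle wells; lower values mean less growth of the strain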
Details: growth OD

Measured: normalized growth

C[C@]12CCC3c4ccc(OS(=O)(=O)O)cc4CCC3C1CC[C@H]2O (stereo not given in full)
inactive: S. cerevisiae deletion strains, locus YJR043C, strain POL32, hits give low values 1 | S. cerevisiae deletion strains, locus YJR066W, strain TOR1, hits give low values 0.983 | S. cerevisiae deletion strains, locus YKL009W, strain mrt4, hits give low values 0.99 | S. cerevisiae deletion strains, locus YKL068W, hits give low values 0.995 | S. cerevisiae deletion strains, locus YKL085W, strain MDH1 (second series), hits give low values 0.987 | S. cerevisiae deletion strains, locus YKL085W, strain MDH1, hits give low values 0.987 | S. cerevisiae deletion strains, locus YKL160W, strain elf1, hits give low values 0.923 | S. cerevisiae deletion strains, locus YKL190W, strain CNB1, hits give low values 1 | S. cerevisiae deletion strains, locus YKR001C, strain vps1, hits give low values 0.994 | S. cerevisiae deletion strains, locus YKR026C, strain gcn3, hits give low values 0.988 | S. cerevisiae deletion strains, locus YKR091W, strain srl3, hits give low values 0.97 | S. cerevisiae deletion strains, locus YLL001W, strain dnm1, hits give low values 0.994 | S. cerevisiae deletion strains, locus YLL026W, hits give low values 0.967 | S. cerevisiae deletion strains, locus YLL041C, strain sdh2, hits give low values 0.978 | S. cerevisiae deletion strains, locus YLR027C, strain aat2, hits give low values 0.997 | S. cerevisiae deletion strains, locus YLR039C, strain RIC1, hits give low values 0.977 | S. cerevisiae deletion strains, locus YLR058C, strain SHM2, hits give low values 0.99 | S. cerevisiae deletion strains, locus YLR102C, strain apc9, hits give low values 0.99 | S. cerevisiae deletion strains, locus YLR113W, strain HOG1, hits give low values 0.963 | S. cerevisiae deletion strains, locus YLR221C, strain rsa3, hits give low values 1.02 | S. cerevisiae deletion strains, locus YLR258W, strain gsy2, hits give low values 0.965 | S. cerevisiae deletion strains, locus YLR262C, strain YPT6 (second series), hits give low values 0.977 | S. cerevisiae deletion strains, locus YLR262C, strain YPT6, hits give low values 0.945 | S. cerevisiae deletion strains, locus YLR268W, strain sec22, hits give low values 0.973 | S. cerevisiae deletion strains, locus YLR320W, strain mms22, hits give low values 1.02 | S. cerevisiae deletion strains, locus YLR330W, strain CHS5, hits give low values 0.987 | S. cerevisiae deletion strains, locus YLR342W, strain FKS1 (second series), hits give low values 0.988 | S. cerevisiae deletion strains, locus YLR342W, strain FKS1, hits give low values 0.987 | S. cerevisiae deletion strains, locus YLR357W, strain rsc2, hits give low values 0.955 | S. cerevisiae deletion strains, locus YLR370C, strain arc18, hits give low values 0.976 | S. cerevisiae deletion strains, locus YLR371W, strain rom2, hits give low values 0.986 | S. cerevisiae deletion strains, locus YLR384C, strain iki3, hits give low values 0.959 | S. cerevisiae deletion strains, locus YLR418C, strain cdc73, hits give low values 0.973 | S. cerevisiae deletion strains, locus YML016C, strain PPZ1, hits give low values 0.993 | S. cerevisiae deletion strains, locus YML032C, strain rad52, hits give low values 0.989 | S. cerevisiae deletion strains, locus YML120C, strain ndi1, hits give low values 0.995 | S. cerevisiae deletion strains, locus YML124C, strain tub3, hits give low values 0.988 | S. cerevisiae deletion strains, locus YMR058W, strain fet3, hits give low values 0.979 | S. cerevisiae deletion strains, locus YMR078C, strain ctf18, hits give low values 0.982 | S. cerevisiae deletion strains, locus YMR125W, strain sto1, hits give low values 0.994 | S. cerevisiae deletion strains, locus YMR129W, hits give low values 0.961 | S. cerevisiae deletion strains, locus YMR205C, strain PFK2, hits give low values 1.01 | S. cerevisiae deletion strains, locus YMR223W, strain ubp8, hits give low values 0.985 | S. cerevisiae deletion strains, locus YMR231W, strain pep5, hits give low values 0.991 | S. cerevisiae deletion strains, locus YMR263W, strain SAP30, hits give low values 1 | S. cerevisiae deletion strains, locus YMR307W, strain GAS1, hits give low values 0.928 | S. cerevisiae deletion strains, locus YNL067W, strain RPL9B, hits give low values 1.02 | S. cerevisiae deletion strains, locus YNL071W, strain lat1, hits give low values 0.988 | S. cerevisiae deletion strains, locus YNL128W, strain TEP1, hits give low values 0.982 | S. cerevisiae deletion strains, locus YNL153C, strain GIM3, hits give low values 1.03 | S. cerevisiae deletion strains, locus YNL183C, strain NPR1, hits give low values 0.913 | S. cerevisiae deletion strains, locus YNL209W, strain ssb2, hits give low values 0.979 | S. cerevisiae deletion strains, locus YNL233W, strain BNI4, hits give low values 0.998 | S. cerevisiae deletion strains, locus YNL248C, strain rpa49, hits give low values 0.914 | S. cerevisiae deletion strains, locus YNL250W, strain rad50, hits give low values 0.995 | S. cerevisiae deletion strains, locus YNL271C, strain bni1, hits give low values 0.989 | S. cerevisiae deletion strains, locus YNL298W, strain CLA4, hits give low values 0.984 | S. cerevisiae deletion strains, locus YNL307C, strain MCK1, hits give low values 0.98 | S. cerevisiae deletion strains, locus YNL322C, strain KRE1 (second series), hits give low values 0.952 | S. cerevisiae deletion strains, locus YNR049C, strain mso1, hits give low values 0.953 | S. cerevisiae deletion strains, locus YNR052C, strain pop2, hits give low values 0.982 | S. cerevisiae deletion strains, locus YOL006C, strain TOP1, hits give low values 1.05 | S. cerevisiae deletion strains, locus YOL012C, strain htz1 1.45 | S. cerevisiae deletion strains, locus YOL147C, strain pex11, hits give low values 0.984 | S. cerevisiae deletion strains, locus YOR001W, strain rrp6, hits give low values 1.01 | S. cerevisiae deletion strains, locus YOR061W, strain CKA2, hits give low values 0.986 | S. cerevisiae deletion strains, locus YOR069W, strain VPS5, hits give low values 0.988 | S. cerevisiae deletion strains, locus YOR070C, strain gyp1, hits give low values 0.991 | S. cerevisiae deletion strains, locus YOR080W, strain dia2, hits give low values 0.96 | S. cerevisiae deletion strains, locus YOR083W, strain WHI5, hits give low values 0.901 | S. cerevisiae deletion strains, locus YOR106W, strain vam3, hits give low values 0.95 | S. cerevisiae deletion strains, locus YOR136W, strain idh2, hits give low values 0.988 | S. cerevisiae deletion strains, locus YOR144C, strain elg1, hits give low values 0.987 | S. cerevisiae deletion strains, locus YOR184W, strain ser1, hits give low values 0.995 | S. cerevisiae deletion strains, locus YOR231W, strain MKK1, hits give low values 0.965 | S. cerevisiae deletion strains, locus YOR265W, strain rbl2, hits give low values 0.978 | S. cerevisiae deletion strains, locus YOR270C, strain vph1, hits give low values 0.97 | S. cerevisiae deletion strains, locus YOR290C, strain snf2, hits give low values 0.951 | S. cerevisiae deletion strains, locus YOR316C, strain cot1, hits give low values 0.989 | S. cerevisiae deletion strains, locus YPL051W, strain arl3, hits give low values 0.973 | S. cerevisiae deletion strains, locus YPL078C, strain atp4, hits give low values 0.97 | S. cerevisiae deletion strains, locus YPL106C, strain sse1, hits give low values 0.955 | S. cerevisiae deletion strains, locus YPL240C, strain hsp82, hits give low values 0.984 | S. cerevisiae deletion strains, locus YPL256C, strain CLN2, hits give low values 0.981 | S. cerevisiae deletion strains, locus YPR119W, strain clb2, hits give low values 0.988 | S. cerevisiae deletion strains, locus YPR141C, strain kar3, hits give low values 0.984 | S. cerevisiae deletion strains, locus YPR163C, strain tif3, hits give low values 0.984 | S. cerevisiae deletion strains, locus YPR167C, strain met16, hits give low values 0.988 | S. cerevisiae deletion strains, strain wtn01, hits give low values 0.975 | S. cerevisiae strains, strain wild type, hits give low values 0.999
